Laboratory results reported in the supplement of paper PMC13380429.

Tests used:
[1] = test system: Vero E6 infected with SARS-CoV-2; experiment: morphology score (similarity to uninfected cells); higher = more like uninfected cells; conditions: 24 h
[2] = test system: Vero E6 infected with SARS-CoV-2; experiment: SARS-CoV-2 infection rate relative to infected DMSO; higher = more infection, active = 60 or less; conditions: 24 h

Row | Compound | morphology score [1] | SARS-CoV-2 infection rate [2]
1 | O=C(CCCCCCC(=O)Nc1cccnc1)NO [pyroxamide] (0.833333 µM) | 0.0384 | 104% (inactive)
2 | CC(C)=CCC/C(C)=C/CNCCNC1C2CC3CC(C2)CC1C3 (configuration not stated) (10 µM) | 0.122 | 94.5% (inactive)
3 | CN[C@H]1CN(c2ccc3c(=O)c(C(=O)O)cn(-c4nccs4)c3n2)C[C@@H]1OC [voreloxin] (0.833333 µM) | 0.068 | 104% (inactive)
4 | O=C(O)Cc1ccc2c(c1)C(=O)c1ccccc1CO2 [isoxepac] (10 µM) | 0.152 | 103% (inactive)
5 | CN(C)CCOC(c1ccccc1)c1ccccc1 [diphenhydramine] (10 µM) | 0.203 | 86.5% (inactive)
6 | CCN(CC)CCOc1ccc2c(c1)C(=O)c1cc(OCCN(CC)CC)ccc1-2 [tilorone] (0.833333 µM) | 0.187 | 105% (inactive)
7 | NC(=O)CN1C=CCC(C(N)=O)=C1 [caricotamide] (10 µM) | 0.109 | 106% (inactive)
8 | CC(C)n1c(/C=C/[C@@H](O)C[C@@H](O)CC(=O)O)c(-c2ccc(F)cc2)c2ccccc21 [fluvastatin] (0.833333 µM) | -0.082 | 115% (inactive)
9 | CC(C(=O)O)c1cccc(Oc2ccccc2)c1 (configuration not stated) [fenoprofen] (10 µM) | 0.0202 | 108% (inactive)
10 | C#C[C@]1(OC(C)=O)CC[C@H]2[C@@H]3CCC4=CC(=O)CC[C@@H]4[C@H]3CC[C@@]21C [norethindrone-acetate] (10 µM) | -0.146 | 106% (inactive)
11 | CC(C)(C)c1ccc2cc(C#N)c(C#N)cc2c1 (10 µM) | 0.103 | 105% (inactive)
12 | Cc1cc2cc3c(C)cc(=O)oc3c(C)c2o1 [trioxsalen] (10 µM) | 0.133 | 94% (inactive)
13 | CON(C)C(=O)[C@H](O)[C@H](Cc1ccccc1)NC(=O)c1cc2cc(Cl)ccc2[nH]1 (10 µM) | 0.109 | 109% (inactive)
14 | COc1cc2c(cc1OC)-c1c/c(=N\c3c(C)cc(C)cc3C)n(C)c(=O)n1CC2 [trequinsin] (10 µM) | 0.541 | 87.5% (inactive)
15 | CC(C)NC(=O)N1CC[C@H](NC2=Nc3cc(F)ccc3N(CC(F)F)c3ccc(Cl)cc32)C1 (0.833333 µM) | 0.0642 | 89% (inactive)
16 | OCCNC1CCCc2c1[nH]c1ccc(-c3ccccc3)cc21 (configuration not stated) [casin] (0.833333 µM) | 0.105 | 102% (inactive)

Row | Compound | morphology score [1] | SARS-CoV-2 infection rate [2]
17 | NC(=S)N/N=C/c1ncccc1N [triapine] (0.833333 µM) | 0.051 | 106% (inactive)
18 | Cc1cc(C)c(CNC(=O)c2cc(-c3ccc(CN4CCOCC4)cc3)cc3c2cnn3C2CCCC2)c(=O)[nH]1 (10 µM) | -0.13 | 110% (inactive)
19 | CC(C)(S)C(N)C(=O)O (stereo in doubt) [penicillamine-(racemic)] (10 µM) | 0.0971 | 100% (inactive)
20 | CC(=O)[C@H]1CC[C@H]2[C@@H]3CC=C4C[C@@H](O)CC[C@]4(C)[C@H]3CC[C@]12C [pregnenolone] (10 µM) | -0.283 | 112% (inactive)
21 | Cc1ccc(C23CNCC2C3)cc1 (configuration not stated) [bicifadine] (10 µM) | 0.0287 | 107% (inactive)
22 | C[C@H](NC(=O)C(C)(C)Oc1ccc(C(F)(F)F)cn1)[C@@H](Cc1ccc(Cl)cc1)c1cccc(C#N)c1 [taranabant] (10 µM) | 0.1 | 101% (inactive)
23 | CN(c1ccccc1CNc1nc(Nc2ccc3c(c2)CC(=O)N3)ncc1C(F)(F)F)S(C)(=O)=O (10 µM) | 0.0447 | 114% (inactive)
24 | Cc1ccccc1-n1c(Cn2ncc3c(N)ncnc32)nc2cccc(C)c2c1=O (10 µM) | 0.373 | 45% (active)
25 | COCCCOc1cc(C[C@@H](C[C@H](N)[C@@H](O)C[C@H](C(=O)NCC(C)(C)C(N)=O)C(C)C)C(C)C)ccc1OC [aliskiren-hemifumarate] (10 µM) | -0.0367 | 110% (inactive)
26 | COc1cccc(-c2cc(F)ccc2[C@H]2Cc3nc(N)nc(C)c3C(=O)N2)n1 (0.833333 µM) | 0.125 | 99% (inactive)
27 | CC(C)(C)c1cc(C=C(C#N)C#N)cc(Br)c1O (10 µM) | 0.14 | 108% (inactive)
28 | CC(c1cc2ccccc2s1)N(O)C(N)=O (configuration not stated) [zileuton] (10 µM) | 0.0704 | 98.5% (inactive)
29 | CC(=O)O[C@]1(C(C)=O)CC[C@H]2[C@@H]3CCC4=CC(=O)CCC4=C3[C@@H](c3ccc(N(C)C)cc3)C[C@@]21C [Ulipristal acetate] (10 µM) | 0.286 | 104% (inactive)
30 | C=C1C[C@]23C[C@@]1(O)CC[C@H]2[C@@]12C=C[C@H](O)[C@@](C)(C(=O)O1)[C@H]2[C@@H]3C(=O)O (10 µM) | -0.0765 | 109% (inactive)
31 | CN1C(=O)/C(=C2/C(=O)Nc3ccccc32)c2ccccc21 [meisoindigo] (0.833333 µM) | 0.0882 | 96.5% (inactive)
